Growth data for eight compounds are collected here from PubChem BioAssay (NCI).

The panel holds about 83,000 compounds, 20% with a hit somewhere; the sample as a whole holds those more often.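 Assay: single dose, 48 h. Readout: percent growth (0 = no net growth; negative = cell death). Active: <10.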 A number with no mark means an inactive call. The source made the active and inactive calls.

Test systems include NCI-H23 lung; NCI-H226 lung; NCI-H322M lung; HOP-62 NSCLC; NCI-H460 lung; NCI-H522 lung; A549/ATCC NSCLC; 786-0 renal; COLO 205 colon; DU-145 prostate; K-562 leukemia; MDA-MB-231 breast; RXF 393 renal; SF-268 CNS; SF-295 CNS; SF-539 CNS; UACC-257 melanoma; M14 melanoma; MALME-3M melanoma.
Holding throughout (assay): NCI-60 one-dose screen, 48 h (100 = growth as untreated, 0 = no growth, -100 = all killed)
Holding throughout (conditions): 10 µM unless noted

On to `COc1ccc(C2CC(c3cccc(Nc4nc(Cl)nc5cc(OC)c(OC)cc45)c3)=Nc3c(N)nc(N)nc3N2)cc1` (centres undefined), for which the growth in the assay with NCI-H23 lung is 81.6%; in the assay on NCI-H226 lung it was 84.8%; in the assay with NCI-H322M lung it was 91.5%; in the assay on HOP-62 NSCLC it was 53.4%; in the assay on NCI-H460 lung it was 61.9%; in the assay with NCI-H522 lung, 78.6%. Further, the growth is 82.3% in the assay with A549/ATCC NSCLC; 71.4% with 786-0 renal; 96.4% with COLO 205 colon; 88.8% in the assay with DU-145 prostate; 4.51% (active) in the assay with K-562 leukemia; 87% in the assay on MDA-MB-231 breast. In addition, the growth in the assay on RXF 393 renal is 76.3%; in the assay on SF-268 CNS it was 86.5%; in the assay on SF-295 CNS, 60.1%; with SF-539 CNS, 91.9%; with UACC-257 melanoma, 106%; with M14 melanoma it was 93.5%.
Take `Cc1cccc(/C=C/C(=O)Nc2ncc(Cc3cccc(C)c3)s2)c1`: the growth is 30.4% in the assay on NCI-H23 lung; 17.7% in the assay on NCI-H226 lung; 39.9% with NCI-H322M lung; 32.1% with HOP-62 NSCLC; 8.64% (active) with NCI-H460 lung; -43.2% (active) in the assay on NCI-H522 lung. Besides, the growth in the assay with A549/ATCC NSCLC is 31.1%; in the assay with 786-0 renal it was 21.3%; with COLO 205 colon, -0.745% (active); in the assay with DU-145 prostate, 8.51% (active); in the assay with K-562 leukemia, 11.9%; with MALME-3M melanoma it was 33.6%. The growth is 38.8% in the assay on MDA-MB-231 breast; 48.2% in the assay with SF-268 CNS; -1.79% (active) in the assay on SF-295 CNS; 4.05% (active) with SF-539 CNS; 38.3% in the assay on UACC-257 melanoma; 0.505% (active) in the assay with M14 melanoma.
For the compound `CCOC(=O)c1c(Nc2ccccc2)nn2c(-c3ccccc3)ccnc12`, the growth with NCI-H23 lung is 86.2%; in the assay on NCI-H226 lung, 85.3%; with NCI-H322M lung, 94.2%; with HOP-62 NSCLC, 101%; in the assay on NCI-H460 lung, 97.9%; with NCI-H522 lung it was 87.9%. The growth was 92.4% in the assay on A549/ATCC NSCLC; 86.6% with 786-0 renal; 99.5% in the assay on COLO 205 colon; 97.5% in the assay on DU-145 prostate; 63.8% with K-562 leukemia; 105% with MALME-3M melanoma. In addition, the growth in the assay with MDA-MB-231 breast is 82.4%; with SF-268 CNS, 113%; in the assay on SF-295 CNS it was 92.9%; in the assay with SF-539 CNS, 92.5%; in the assay with UACC-257 melanoma it was 112%; in the assay on M14 melanoma it was 110%.
For the compound `O=C(CN1CCN(c2cc(=O)n(-c3ccccc3)c3ccccc23)CC1)Nc1cccc(C(F)(F)F)c1`, the growth with NCI-H23 lung is 55.5%; with NCI-H226 lung, 56.6%; with NCI-H322M lung it was 82.4%; in the assay with HOP-62 NSCLC it was 70.6%; with NCI-H460 lung, 57.9%; in the assay on NCI-H522 lung, 56.5%. Besides, the growth was 51.8% in the assay on A549/ATCC NSCLC; 80.5% with 786-0 renal; 68.5% in the assay with COLO 205 colon; 64.7% in the assay with DU-145 prostate; 23.4% in the assay on K-562 leukemia; 68.7% in the assay with MDA-MB-231 breast. The growth is 62.2% in the assay on RXF 393 renal; 66.2% with SF-268 CNS; 59% with SF-295 CNS; 71.5% in the assay with SF-539 CNS; 38.8% in the assay with UACC-257 melanoma; 60.5% with M14 melanoma.
Regarding `O=C(CN1CCN(c2cc(=O)n(-c3ccccc3)c3ccccc23)CC1)Nc1ccc(F)cc1`, the growth in the assay with NCI-H23 lung was 57.5%; in the assay with NCI-H226 lung it was 63.6%; in the assay with NCI-H322M lung, 83.6%; with HOP-62 NSCLC, 83%; in the assay with NCI-H460 lung, 71.1%; with NCI-H522 lung it was 66.1%. Moreover, the growth in the assay with A549/ATCC NSCLC was 74.7%; with 786-0 renal it was 81.9%; with COLO 205 colon, 85.3%; in the assay on DU-145 prostate, 68.5%; in the assay on K-562 leukemia, 37.3%; in the assay on MDA-MB-231 breast, 63%. Moreover, the growth in the assay with RXF 393 renal was 71.9%; in the assay with SF-268 CNS it was 69.2%; in the assay on SF-295 CNS, 71.8%; in the assay with SF-539 CNS, 76.6%; in the assay with UACC-257 melanoma, 49.7%; in the assay on M14 melanoma, 75.7%.
With `NC(N)=Nc1ccc(Oc2cccc(Nc3ccc(Br)c(C(F)(F)F)c3)c2)cn1`, the growth with NCI-H23 lung was -61% (active); in the assay on NCI-H226 lung it was -78.1% (active); in the assay on NCI-H322M lung, -43.6% (active); in the assay with HOP-62 NSCLC it was -46.1% (active); in the assay on NCI-H460 lung, -76.9% (active); in the assay with NCI-H522 lung, -64.8% (active). In addition, the growth is -23.9% (active) in the assay on A549/ATCC NSCLC; -67.8% (active) in the assay with 786-0 renal; -73.2% (active) with COLO 205 colon; -94.5% (active) in the assay on DU-145 prostate; -30.3% (active) in the assay on K-562 leukemia; -57.6% (active) in the assay with MDA-MB-231 breast. The growth in the assay on RXF 393 renal is -10.5% (active); with SF-268 CNS, 7.02% (active); with SF-295 CNS, -86.8% (active); in the assay on SF-539 CNS, -50.3% (active); with UACC-257 melanoma it was -28.5% (active); in the assay on M14 melanoma, -62.1% (active).
As to `C#CCC#CCN1CCC[C@H]1C(=O)NCC(=O)OC`, the growth in the assay with NCI-H23 lung was 96.7%; with NCI-H226 lung, 104%; in the assay with NCI-H322M lung it was 101%; with HOP-62 NSCLC it was 104%; with NCI-H460 lung, 112%; with NCI-H522 lung, 100%. In addition, the growth in the assay on A549/ATCC NSCLC was 97.6%; in the assay with 786-0 renal it was 101%; in the assay on COLO 205 colon it was 114%; with DU-145 prostate, 105%; with K-562 leukemia, 98.1%; in the assay with MDA-MB-231 breast, 106%. Also, the growth in the assay with RXF 393 renal was 105%; in the assay on SF-268 CNS, 108%; in the assay on SF-295 CNS, 107%; in the assay with SF-539 CNS, 105%; in the assay on UACC-257 melanoma, 93.7%; with M14 melanoma it was 107%.
On to `CC[C@]12C=CCN3CC[C@@]4(c5cc(NC(=O)COc6cc(O)c7c(=O)cc(-c8ccccc8)oc7c6)c(OC)cc5N(C)[C@H]4[C@@](O)(C(=O)OC)[C@@H]1OC(C)=O)[C@@H]32`, for which the growth in the assay with NCI-H23 lung is -92.9% (active); in the assay on NCI-H226 lung, -70.4% (active); in the assay with NCI-H322M lung, -51.8% (active); in the assay on HOP-62 NSCLC it was -73.6% (active); with NCI-H460 lung it was -57.7% (active); in the assay with NCI-H522 lung, -49.7% (active). The growth is -68.5% (active) in the assay on A549/ATCC NSCLC; -59.9% (active) in the assay on 786-0 renal; -81% (active) in the assay on COLO 205 colon; -33.6% (active) in the assay on DU-145 prostate; -1.41% (active) with K-562 leukemia; -58.3% (active) in the assay with MDA-MB-231 breast. For the same compound, the growth with RXF 393 renal is -92.1% (active); with SF-268 CNS, -60.6% (active); with SF-295 CNS, -85.3% (active); in the assay on SF-539 CNS, -77.1% (active); in the assay with UACC-257 melanoma, -76.1% (active); with M14 melanoma it was -75.4% (active).
